High-throughput results as filed in PubChem BioAssay.
Only some compounds are listed: those with a hit (about 3.5% of all), similar ones and a draw of the others.
Tau fluor cs: Counterscreen qHTS for Inhibitors of Tau Fibril Formation, Fluorescence Polarization; tau K18 P301L Alexa594 fluorescence, heparin fibrillization; Potency, µM (titrated, usually from 57.7 µM); 280,000 compounds, 0.93% hits; AID 1463, 2008; further: nearly all actives have a fitted effect of over 55% in size
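Human tau K18 P301L (15 uM unlabeled, 0.24 uM Alexa 594-labeled) in 100 mM sodium acetate pH 7 with 20 uM heparin, 6 hr at 37 C. ThT 30 uM added, 1 hr ambient; Alexa 594 FP and total fluorescence read at 555/632 nm.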
TRb SRC2 PPI: qHTS for Inhibitors of the Interaction of Thyroid Hormone Receptor and Steroid Receptor Coregulator 2 | Thyroid hormone receptor beta (Homo sapiens), P10828 | TRbeta-SRC2 peptide binding, fluorescence polarization; receptor liganded with 1 µM T3 | Potency, µM (series often up to 106 µM), actives largely listed as inhibitors | 280,000 compounds, 0.065% hits; further: nearly all actives have a fitted effect of over 50% in size
Target sequence (P10828 whole entry, looked up): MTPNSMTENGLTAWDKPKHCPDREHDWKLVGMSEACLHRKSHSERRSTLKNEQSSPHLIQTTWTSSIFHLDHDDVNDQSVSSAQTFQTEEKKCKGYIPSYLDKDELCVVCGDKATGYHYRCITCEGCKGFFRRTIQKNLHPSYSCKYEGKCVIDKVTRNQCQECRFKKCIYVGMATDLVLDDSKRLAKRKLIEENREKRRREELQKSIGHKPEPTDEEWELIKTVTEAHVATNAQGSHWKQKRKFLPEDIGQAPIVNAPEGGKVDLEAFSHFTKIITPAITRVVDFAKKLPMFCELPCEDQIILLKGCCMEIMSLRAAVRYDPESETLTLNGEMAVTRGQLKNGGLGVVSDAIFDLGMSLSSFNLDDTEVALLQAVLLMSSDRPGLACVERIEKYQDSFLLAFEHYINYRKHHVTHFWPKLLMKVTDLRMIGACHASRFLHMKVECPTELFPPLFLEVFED
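A fluorescence polarization screen tested compounds at multiple concentrations against complex formation between 0.6 uM TRb ligand-binding domain and 20 nM Texas Red SRC2 peptide, with 1 uM T3 present; readout after 5 hr.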
Tau FP inhib: qHTS for Inhibitors of Tau Fibril Formation, Fluorescence Polarization | AID 1468, 2008 | 280,000 compounds, 0.39% hits | Potency, µM (doses to about 57.7 µM), most hits filed as inhibitors | K18 P301L tau heparin fibrillization, Alexa594 FP, 6 h; further: nearly all actives have a fitted effect of over 55% in size
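FP of Alexa 594-tau after heparin (20 uM) induction. Substrate: human K18 P301L, 15 uM unlabeled, 0.24 uM labeled. Buffer 100 mM sodium acetate pH 7. 6 hr, 37 C.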
Tau ThT inhib: qHTS for Inhibitors of Tau Fibril Formation, Thioflavin T Binding; recombinant tau K18 P301L (four-repeat tau fragment), heparin-induced fibrillization, ThT fluorescence; Potency, µM (highest dose often 57.4 µM), most hits filed as inhibitors; 270,000 compounds, 2.1% hits; further: nearly all actives have a fitted effect of over 55% in size
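Tau K18 P301L fragment (15 uM unlabeled plus 0.24 uM Alexa 594-labeled) in 100 mM sodium acetate pH 7 with compound, fibrillization induced by 20 uM heparin for 6 hr at 37 C. Thioflavin T (30 uM) added, fluorescence read after 1 hr (ex 450, em 510 nm).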
TR SRC2 fluor cs: Total Fluorescence Counterscreen for Inhibitors of the Interaction of Thyroid Hormone Receptor and Steroid Receptor Coregulator 2; Potency, µM (highest dose often 106 µM); 280,000 compounds, 0.29% hits; TRb/SRC2 Texas Red total fluorescence interference; active means well fitted curve in either direction with a large enough effect; inconclusive means small, poorly fitted or top-dose-only effect
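Human TRb ligand-binding domain at 0.6 uM with 20 nM Texas Red SRC2 peptide in Tris buffer containing 1 uM T3 and 5% DMSO, incubated with compound 5 h at ambient temperature. Total fluorescence (555/632 nm) calculated as parallel + 2 × perpendicular.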
JMJD2E inh: qHTS Assay for Inhibitors of Human Jumonji Domain Containing 2E (JMJD2E) | Lysine-specific demethylase 4E (Homo sapiens), B2RXH2 | JMJD2E catalytic domain, FDH-coupled NADH fluorescence (FDH is formaldehyde dehydrogenase) | Potency, µM (titrated, usually from 57.1 µM), actives largely listed as inhibitors | 230,000 compounds, 1.6% hits | AID 2147, 2009; active means well fitted inhibition curve with a large enough effect, not every such curve was filed as active; inconclusive means small, poorly fitted or top-dose-only effect, or another doubt; inactive means no such curve, though single readings can be large or run the other way; further: nearly all actives have a fitted effect of over 50% in size
Target sequence (B2RXH2 1-337 limits assumed): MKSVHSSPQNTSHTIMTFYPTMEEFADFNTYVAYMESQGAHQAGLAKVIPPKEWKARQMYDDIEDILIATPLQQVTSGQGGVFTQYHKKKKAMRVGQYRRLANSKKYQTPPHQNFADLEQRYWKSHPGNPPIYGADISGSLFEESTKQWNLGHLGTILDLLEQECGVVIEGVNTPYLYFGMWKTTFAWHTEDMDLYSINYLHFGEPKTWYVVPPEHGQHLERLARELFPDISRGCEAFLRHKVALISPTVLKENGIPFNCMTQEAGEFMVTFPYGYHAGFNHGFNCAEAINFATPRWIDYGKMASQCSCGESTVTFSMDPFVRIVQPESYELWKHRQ
Each line names hits and unclear results; the compound was inactive in the other large screens; [ ] = another dose, or the depositor's remark. Unless noted, the call rests on the fitted dose curve; in most records, active means well fitted curve in the direction sought with a large enough effect; inconclusive means small, poorly fitted or top-dose-only effect, or another doubt; inactive means no such curve, though single readings can be large; an effect the other way counts as inactive or inconclusive.

COc1cccc(/C=N/NC(=O)NC2CCCCC2)c1O	JMJD2E inh 22.4µM
Cc1[nH]c2ccccc2c1/C=N/NC(=O)c1cc(-c2cccs2)[nH]n1	Tau fluor cs 13µM[quencher], Tau FP inhib inconclusive, Tau ThT inhib 5.6µM, TR SRC2 fluor cs inconclusive, JMJD2E inh inconclusive
O=c1cc(-c2ccccc2)[nH]n1-c1ccc([N+](=O)[O-])cc1	Tau fluor cs inconclusive, Tau ThT inhib 12.6µM
COc1ccc(Cl)cc1C(=O)Nc1ccc2nc(Nc3cccc(Cl)c3)cc(C)c2c1	Tau fluor cs 15.8µM[quencher], Tau ThT inhib inconclusive (no result: JMJD2E inh)
COc1ccc([N+](=O)[O-])cc1C(=O)Nc1ccc(Cc2ccncc2)cc1	none
COC(=O)C1=C(C)NC(=O)C1(NC(=O)c1cccnc1)C(F)(F)F (stereo unspecified)	none
CCN(CC)C(=O)c1c[nH]c2ccc(S(=O)(=O)Nc3cc(C)cc(C)c3)cc2c1=O	JMJD2E inh 32µM
COc1cc(N=c2ssnc2Cl)cc(OC)c1OC	Tau FP inhib inconclusive, Tau ThT inhib 20µM, JMJD2E inh 17.8µM
CCOC(=O)C1=C(N)Oc2cc(C)n(CCc3ccc(OC)c(OC)c3)c(=O)c2C1c1cccnc1 (stereo unspecified)	none
CCOC(=O)C1(C)NC(c2ccco2)C2C(=O)N(CC)C(=O)C21 (stereo unspecified)	none
COc1ccc(N(CC(=O)NCc2ccco2)S(=O)(=O)c2ccccc2)cc1	none
O=C(N/N=C/c1c[nH]c2ccc(Br)cc12)c1ccn(Cc2ccc(Cl)cc2)n1	Tau fluor cs 11µM[quencher], Tau ThT inhib inconclusive
CN1C(=O)/C(=C/c2ccc(-c3ccccc3[N+](=O)[O-])o2)SC1=Nc1ccc(Cl)c(C(=O)O)c1	Tau ThT inhib 14µM
COCCCNC(=O)c1nn(-c2ccc(C)cc2)nc1CO	none (no result: JMJD2E inh)
COc1ccc(CNC(=O)CN(C)S(=O)(=O)c2ccc3[nH]c4c(c3c2)CCCC4)cc1	Tau fluor cs inconclusive, Tau FP inhib inconclusive, TR SRC2 fluor cs inconclusive (no result: JMJD2E inh)
COc1ccc(CCNC(=O)C2CC2)cc1OC	none
Cc1cc(C)c2c(=O)n(CC(=O)Nc3ccc(Br)c(C)c3)sc2n1	Tau fluor cs inconclusive, Tau FP inhib inconclusive, Tau ThT inhib inconclusive, JMJD2E inh inconclusive
Cc1nn(-c2ccccc2)c(N)c1N=Nc1cccnc1	Tau ThT inhib inconclusive
Cc1ccsc1S(=O)(=O)N1CCCC(CCC(=O)NCc2ccccc2F)C1 (stereo unspecified)	none
CC(=O)N1CCn2c3c(c4cc(C)ccc42)CCCC31 (stereo unspecified)	JMJD2E inh inconclusive
CC(=O)N=C1SC2CS(=O)(=O)CC2N1c1cccc(Cl)c1Cl (stereo unspecified)	none
COc1ccc(OC)c(NC(=S)NCCN2CCOCC2)c1	none
CC(C)(C)OC(=O)N1CCN(c2ccc([N+](=O)[O-])cc2)CC1	Tau ThT inhib 3.98µM
C/C(=N/O)c1ccccn1	JMJD2E inh 18µM
CCC(=O)Nc1cc2c(cc1C(=O)c1ccccc1)OCCO2	TRb SRC2 PPI inconclusive, TR SRC2 fluor cs 28.2µM[fluorescent]
COc1ccc(Cl)cc1C(=O)Nc1ccc(NC(C)=O)cc1	none
O=S(=O)(Nc1ccc(-n2cccc2)cc1)c1ccc(F)cc1	Tau fluor cs inconclusive
CN(C)c1ccc(C(CNC(=O)c2ccccc2Br)c2c[nH]c3ccccc23)cc1 (stereo unspecified)	Tau fluor cs inconclusive, Tau FP inhib inconclusive, Tau ThT inhib inconclusive
COC(=O)c1ccc2c(=O)n(CCCCCC(=O)NCc3ccccc3)c(=O)[nH]c2c1	Tau FP inhib inconclusive, JMJD2E inh inconclusive
N#Cc1c(N)sc(=S)c2c1CCCCC2	Tau fluor cs inconclusive, Tau FP inhib inconclusive, Tau ThT inhib 13µM, JMJD2E inh 22µM
Cc1ccc2c(c1)C(=O)C(=O)N2Cc1ccc(OCCC(C)C)cc1	none (no result: JMJD2E inh)
CCC(=O)Nc1cccc(OCc2cc(=O)n3cc(C)ccc3n2)c1	none (no result: JMJD2E inh)
CNc1cc(N2CCN(S(=O)(=O)N(C)C)CC2)ccc1[N+](=O)[O-]	Tau ThT inhib 16µM
Cc1[nH]c2ccccc2c1/C=N/NC(=S)NC(C)C	Tau fluor cs 16µM[quencher], Tau ThT inhib inconclusive
Cc1cc(-c2nn(-c3ccccc3F)cc2CN2CCCC(CO)C2)c(C)s1 (stereo unspecified)	Tau ThT inhib 7.94µM
O=C(Nc1ccc(Cl)cc1)c1cc2c(cc1O)[nH]c1ccccc12	Tau fluor cs 4µM[quencher], Tau ThT inhib inconclusive, JMJD2E inh inconclusive
O=C(Nc1cccc(Cl)c1)c1cccc(Oc2ccc([N+](=O)[O-])cc2Cl)c1	Tau fluor cs inconclusive
COc1cc(/C=N/NC(=O)c2c(-c3ccccc3)noc2C)ccc1O	none
N=C1S/C(=C\c2ccco2)C(=O)N1c1nccs1	Tau ThT inhib 16µM
COc1ccc(-c2[nH]c(-c3ccc(C)cc3)nc2SCC(=O)NC2CCCC2)cc1	Tau fluor cs inconclusive, Tau ThT inhib inconclusive
O=C(N/N=C/c1ccc(O)cc1)/C(=C/c1ccccc1)CCO	Tau ThT inhib inconclusive
Oc1ccc2ccccc2c1N=Nc1ccc(F)cc1	TRb SRC2 PPI inconclusive, Tau ThT inhib inconclusive
Cc1ccc(-n2ncc3c(Nc4ccc5c(c4)OCCO5)ncnc32)cc1Cl	Tau fluor cs inconclusive, Tau ThT inhib inconclusive (no result: JMJD2E inh)
COc1ccc(N(CC(=O)N2CCCC(C)C2)S(=O)(=O)c2c(C)nn(C)c2C)cc1 (stereo unspecified)	none
CN(C)c1ccc(N=Nc2ccccc2C(=O)OCC(=O)NCC2CCCCC2)cc1	Tau FP inhib inconclusive, Tau ThT inhib 1.8µM
CN(C)S(=O)(=O)N1CCN(c2ccc([N+](=O)[O-])c(NC3CC3)c2)CC1	Tau ThT inhib inconclusive
CC(C)c1nc2ccc(C(=O)NCCCN3CCN(c4ccccc4)CC3)cc2o1	none (no result: JMJD2E inh)
O=C1C2=C(c3ccccc31)[N+](=O)C1CCCCC1N2[O-] (stereo unspecified)	Tau FP inhib inconclusive, Tau ThT inhib 16µM
CCN(CC)CCOC(=O)c1c(C)oc2ccc(OC)cc12	JMJD2E inh inconclusive
Cc1ccc(C(=O)C(c2ccccc2)N2Cc3ccccc3C2=N)cc1 (stereo unspecified)	Tau ThT inhib inconclusive, JMJD2E inh 6.3µM
NC(=O)c1c(/N=C/c2cccs2)sc2c1CCCC2	Tau ThT inhib 2.2µM
COc1ccc(N2C(=O)CC(NNC(=O)c3cc(C)oc3C)C2=O)cc1 (stereo unspecified)	none
Cc1ccc(S(=O)(=O)Nc2cc(=O)[nH]c(SCC(=O)Nc3cccc(C)c3)n2)cc1	Tau fluor cs inconclusive, Tau FP inhib 16µM (no result: Tau ThT inhib)
COc1cc(/C=C2/SC(=Nc3ccc(O)cc3)NC2=O)ccc1O	Tau fluor cs inconclusive, Tau FP inhib inconclusive, Tau ThT inhib 4.5µM
Clc1nssc1=Nc1ccccc1	Tau FP inhib 39.8µM, Tau ThT inhib 28.2µM, JMJD2E inh 10µM
CCCCc1ccc(/C=C2\C(=O)c3ccccc3C(O)=C2C(=O)OCC)cc1	Tau fluor cs inconclusive, Tau FP inhib inconclusive, Tau ThT inhib 17.8µM, JMJD2E inh inconclusive
